# Measurements: PubChem BioAssay (NCI)
# “And” between values parts separate entries of the source, which are not always exact repeats. Identical values can stand only once. Compounds without any hit were thinned out: in the full panel of roughly 83,000, 20% have a hit.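 Results are percent growth after 48 hours of single-concentration exposure. 100 means growth as in untreated cells, lower positive values show inhibition; negative values down to -100 show cell death.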 The source made the active and inactive calls. Rule for the calls: active = growth percent below 10; inactive = the rest.
# Test system: MDA-MB-468 breast
# Assay: NCI-60 one-dose screen, 48 h (100 = growth as untreated, 0 = no growth, -100 = all killed)
# Details: 10 µM unless noted
row,Compound,growth
1,Nc1nc2ccc(-c3nc4ccc5[nH]ncc5c4c4c3CCC4)cc2s1,-5.96% (active)
2,Cc1ccc2nc(C[n+]3ccc4ccccc4c3)ccc2c1,-3.95% (active)
3,c1ccc(CSc2nnc3c4c5c(sc4nc(-c4cccnc4)n23)CCCCCC5)cc1,0.132% (active)
4,COc1ccc(-c2ccc3c(N4CCOC[C@@H]4C)nc(N4CCOC[C@@H]4C)nc3n2)cc1CO,-27.4% (active)
5,CN(C)C[C@@H]1CCn2cc(c3ccccc32)C2=C(C(=O)NC2=O)c2cn(c3ccccc23)CCO1,23.3% (inactive)
6,COc1ccc(Nc2ncc(C#N)c(NCCCNC(=O)C3CCC3)n2)cc1,43% (inactive)
7,Nc1nc(Nc2ccc(OCc3cccc(F)c3)cc2)c2c(n1)[nH]c1ccc(O)cc12,-17.2% (active)
8,CCSc1nc(-c2ccc(F)cc2)c(C#N)c(=O)[nH]1,91.4% (inactive)
9,CCNC(=S)n1nc(SC)c(C(=O)OCC)c1N,114% (inactive)
10,CC1=C[C@H]2c3c(c(O)c(O)c4oc5cc(O)cc(O)c5c(=O)c34)[C@H](c3cc(O)c(O)c4oc5cc(O)cc(O)c5c(=O)c34)[C@H]2C(C)(C)C1,3.99% (active) and -26.3% (active)
11,FC(F)(F)c1ccc(CNc2ccc(Cc3c[nH]c4ncc(Cl)cc34)cn2)cn1,-0.191% (active)
12,Nc1nc(-c2ccccc2)c(CCCOc2ccc(NC(=O)CBr)cc2)c(=O)[nH]1,104% (inactive)
13,O=C1N/C(=C\c2ccccc2)c2ncccc21,96.2% (inactive)
14,O=C1NC(=S)NC(=O)C1CC(=O)n1c(-c2ccccc2)nc2ccccc21,105% (inactive)
15,Cc1ccc2nc(-c3ccc(OCC(=O)N=Nc4c(O)[nH]c5ccccc45)cc3)[nH]c2c1,60.6% (inactive)
16,O=C(Nc1ccc(N=Cc2c(O)[nH]c3ccccc23)cc1)Nc1nccs1,-2.28% (active)
17,COc1cc(-c2c3c(cn2CCN2CCCCC2)-c2oncc2CC3)cc(OC)c1OC,94.6% (inactive)
18,CN1CCN(/C=C2\CC(C(=O)NCc3ccc(Cl)cc3Cl)NC2=O)CC1 (stereo not given),103% (inactive)
19,O=C(CBr)c1ccc(OC(=O)c2ccccc2)cc1,116% (inactive)
20,CO[C@H]1/C=C/O[C@@]2(C)Oc3c(C)c(O)c4c(c3C2=O)C(=O)C(/C=N/N(c2ccccc2)c2ccccc2)=C(NC(=O)/C(C)=C\C=C\[C@H](C)[C@H](O)[C@@H](C)[C@@H](O)[C@@H](C)[C@H](OC(C)=O)[C@@H]1C)C4=O,-2.58% (active)

row,Compound,growth
1,NC(Cc1c[nH]c2ccccc12)C(=O)O (stereo not given),110% (inactive) and 112% (inactive)
2,COC(=O)c1cccc(NC2=CC(=O)C(C)=C(C)C2=O)c1,65.9% (inactive)
3,c1ccc2nc(Cn3c[n+](Cc4ccc5ccccc5n4)c4ccccc43)ccc2c1,-19.3% (active)
4,CCN(CC)c1ccc2cc(NC(=O)OCCNC(=O)CCNC(=O)[C@H](CC(C)C)NC(=O)C(C)(C)NC(=O)C(C)(C)NC(=O)[C@H](CC(C)C)NC(=O)CCNC(=O)C(C)(C)NC(=O)[C@H](CC(C)C)NC(=O)CCNC(=O)[C@@](C)(CC)NC(=O)[C@H](C)NC(=O)CCNC(=O)C(C)(C)NC(=O)[C@H](C)NC(=O)[C@@H]3CCCN3C(=O)[C@@](C)(CC)NC(=O)[C@H](Cc3ccccc3)NC(=O)C3CCCN3C(=O)C(C)(C)NC(=O)C3CCCN3C(=O)C(C)(C)NC(C)=O)c(=O)oc2c1 (stereo not given in full),-83% (active)
5,CC(=O)Nc1c(Cl)cc2c(c1Cl)Cc1cc([N+](=O)[O-])ccc1-2,-27.8% (active)
6,COc1ccccc1CNCCCCCCCCCCCCN1C(=O)c2ccc3c4c(ccc(c24)C1=O)C(=O)N(CCCCCCCCCCCCNCc1ccccc1OC)C3=O,-8.04% (active)
7,COc1ccc(/C=C\C(=O)/C=C/c2ccc(OC)cc2)cc1,18.7% (inactive)
8,COc1ccc(C(=O)c2cc3c(N)c(C(=O)Nc4ccc(Br)cc4)sc3nc2C)cc1,72.8% (inactive)
9,CCSc1ccc2c(c1)N(CCCN1CCN(C)CC1)c1ccccc1S2,-3.41% (active)
10,CC(CN(C)C)Oc1ccccc1NC1=C(Cl)C(=O)C(Nc2ccccc2OC(C)CN(C)C)=C(Cl)C1=O (stereo not given),-64.2% (active)
11,CN(c1ccccc1)c1ccc2c(c1)OCCC21CC1Nc1cnccc1C(=O)O (stereo not given),72.3% (inactive)
12,COc1cnc2c(c1)C(=O)c1c-2n(CCCNCCN2CCOCC2)c(=O)c2cc([N+](=O)[O-])ccc12,-27% (active)
13,O=C1C=C(Nc2ccccc2)c2ncccc2C1=O,-61.3% (active)
14,O=C(/C=C/c1ccc(F)cc1)N1CCN(C(=O)/C=C/c2ccc(C(F)(F)F)cc2)CC1,117% (inactive)
15,Cn1cc(-c2csc(-c3cn(C(=O)OC(C)(C)C)c4ccc(Br)cc34)n2)c2ccnc(Cl)c21,5.4% (active)
16,CCN1CCN(Cc2ccc(Cc3ncc(F)c(-c4cc(F)c5nc(C)n(C(C)C)c5c4)n3)nc2)CC1,80.6% (inactive)
17,N#Cc1nc(-c2ccc(F)cc2)oc1S(=O)(=O)N1CCOCC1,29% (inactive)
18,COc1ccc(/C=C2\CCC/C(=C\c3ccc(OC)c(OC)c3)C2=O)cc1OC,-16.6% (active)
19,COc1ccc(OC)c2c1CCC1(C2)NC(=O)NC1=O (stereo not given),106% (inactive)
20,COc1cc2cc(Oc3ccc(NC(=O)Nc4ccccc4)cc3)c(C)nc2cc1OCCN1CCCCC1,79.5% (inactive)
